This note sets out measurements from ChEMBL document CHEMBL4513216, “Probing the Open Global Health Chemical Diversity Library for Multistage-Active Starting Points for Next-Generation Antimalarials” (ACS Infect Dis, 2020).

The whole screen tested about 69,000 compounds, of which about 8,600 (12%) showed an effect of 50% or more. The sample as a whole holds a higher share of strong results than the screen did.

This experiment concerns Plasmodium berghei. Briefly: Screen against P. berghei liver stage (PbLuc), transformed with Luciferase, at 10uM. It counts as functional, HepG2. The note with it: tested at 10 uM.
As to `CC(=O)Nc1ccc2c(c1)CN(C(=O)c1ccco1)CC2`, the INHIBITION turned out to be 55.7%.

For `O=C(NCC1CCN(c2ncccn2)CC1)c1cnccn1`, the INHIBITION is reported as 71.8%.

Consider `CCc1nccn1CC(=O)N1C[C@@H]2CC[C@H]1CN(c1ncccn1)C2`, for which the INHIBITION came to -22.4%.

`CCN(C1CCN(C(=O)c2cccc(Cl)c2)CC1)S(C)(=O)=O`: the INHIBITION came to 50%.

Turning to `Cn1cc(C(=O)Nc2ccc3c(c2)N(C(=O)c2ccco2)CC3)nn1`, the INHIBITION was 20.1%.

Turning to `Cc1cc(NC(=O)N2CCN(c3cccs3)CC2)ccc1C(N)=O`, the INHIBITION came to 41%.

As for `Cn1ccc(C(=O)NC2CCC23CCN(CC2CCOCC2)CC3)c1` (configuration not stated), the INHIBITION was 12%.

Consider `O=C(c1cnccn1)N1CCn2cnc(COCC3CC3)c2C1`, for which the INHIBITION was 60.1%.

With `Cc1nnsc1C(=O)NCc1cccnc1N1CCCC(O)C1` (configuration not stated), the INHIBITION turned out to be 66.3%.

On to `Cc1nn(CC(=O)O)c(C)c1NS(=O)(=O)c1cccc2ccccc12`, for which the INHIBITION is reported as 2.97%.

Take `CN1CCN(c2ccc3ccc(C(=O)N4CCCO4)cn23)CC1`: the INHIBITION stood at 51.2%.

Take `Cc1nn(C)c(N2CCCN(C)CC2)c1CNC(=O)C(C)(C)C`: the INHIBITION is -49.5%.

With `c1cncc(OCc2nc(C3CC3)nn2-c2ccc3c(c2)OCCO3)c1`, the INHIBITION was 25.4%.

Take `CN(c1ccc(C(N)=O)nn1)C1CCC1`: the INHIBITION is recorded as -8.73%.

In the case of `Cn1cc(C2CC(=O)NC23CCN(Cc2nccs2)CC3)cn1` (configuration not stated), the INHIBITION was determined as -0.371%.

As to `CN(C)CC1(O)CCN(Cc2cnc3c(-c4ccccc4)cnn3c2)C1` (configuration not stated), the INHIBITION is 20.2%.

In the case of `O=C([C@H]1CN(Cc2cccnc2)C[C@H]2OCC[C@@H]12)N1CCCO1`, the INHIBITION is on record as 26.5%.

On to `O=C(NCc1ccco1)[C@@]12CCO[C@@H]1CCN(c1ncccn1)C2`, for which the INHIBITION is reported as 27.6%.

For the molecule `Cc1cccc(NC2CCN(C(=O)Nc3ccc(F)cc3C)CC2)n1`, the INHIBITION was found to be -0.113%.

As to `CCCc1noc(CNc2ccc(C(=O)N3CCCC3)cc2C)n1`, the INHIBITION came out at 12.7%.

In the case of `Cc1nc(CN2CCCC(c3cnccn3)C2)cs1` (configuration not stated), the INHIBITION is listed as 17.8%.

Take `Cc1ncccc1CNC1CCCN(Cc2noc(C3CC3)n2)C1` (configuration not stated): the INHIBITION came out at 46.2%.

For `CC(C)n1cc(C(=O)N2CCN(c3cccc(C(F)(F)F)c3)CC2)cn1`, the INHIBITION was 62.8%.

For `CN(C)C1(CNc2ncc(Br)cn2)CCOCC1`, the INHIBITION is reported as 27.8%.

With `O=C(c1ccsc1)N1C[C@@H]2CCN(c3cccnc3)C[C@@H]2C1`, the INHIBITION stood at 77.7%.

As to `COc1ncccc1NC(=O)N(C1CC1)C(C)C(C)C` (configuration not stated), the INHIBITION was 31.3%.

For `O=C(c1cscn1)N1CC[C@H]2C[C@H](c3nnc(C4CC4)o3)O[C@@H]2C1`, the INHIBITION is reported as 30.3%.

As for `CS(=O)(=O)NCCC1CCCCN1C(=O)NCCc1ccccn1` (configuration not stated), the INHIBITION was determined as -25.6%.

`CC1CN(C)CCN1C(=O)c1ccn(-c2ccccc2)n1` (configuration not stated): the INHIBITION came to 63.5%.

Consider `CC[C@@H]1N(Cc2nccs2)CCC[C@]12CCC(=O)N2C`, for which the INHIBITION is -27%.

For `Cn1ccnc1C(=O)NCc1cc(=O)n2c(n1)CN(CC1CC1)CCC2`, the INHIBITION stood at 4.02%.

For the molecule `Cc1nc(C)c(CC(=O)N2C[C@@H]3CC[C@H]2CN(c2cnccn2)C3)s1`, the INHIBITION turned out to be -102%.

In the case of `CCN1CCCCC1C(=O)N1CCc2onc(-c3ccc(Cl)cc3)c2C1` (configuration not stated), the INHIBITION is on record as 20.2%.

Regarding `Cc1ccc(C(=O)N2CCc3ncc(Cn4cccn4)n3CC2)o1`, the INHIBITION amounted to 16.4%.

With `CC(=O)NCc1nccnc1C1CCN(C(=O)c2cc[nH]n2)CC1`, the INHIBITION is on record as -19.7%.

As to `COc1cccc(-n2c(C)cc(C(=O)NCCCC(N)=O)c2C)c1`, the INHIBITION was -5.25%.

On to `CCn1cc(S(=O)(=O)Nc2nc3c(s2)CCCC3)cn1`, for which the INHIBITION was -35.4%.
